Hit rate of the full screen: of about 16,000 compounds, about 4,000 (25%) were called active. Not shown: some 26% with an inconclusive outcome. These entries were drawn from the full list. A number with no mark means an inactive call. Calls come from the whole dose curve; as a rule, active = well fitted curve in the direction sought with a large enough effect; inconclusive = small, poorly fitted or top-dose-only effect, or effect the other way; inactive = no such curve, though single readings can be large or run the other way.
The compounds below were run against Cytochrome P450 2C9 (Homo sapiens) (UniProt P11712) (assay: Cytochrome panel assay with activity outcomes). Conditions: recombinant CYP, pro-luciferin dealkylation, luminescence, p450-cyp2c9; series mostly up to 57.1 µM; activity, negative = inhibition: at the top concentration.
% is set by controls: 0 for no effect and ±100 for the full control effect.

Sequence of Cytochrome P450 2C9 (Homo sapiens) (P11712 whole entry, looked up): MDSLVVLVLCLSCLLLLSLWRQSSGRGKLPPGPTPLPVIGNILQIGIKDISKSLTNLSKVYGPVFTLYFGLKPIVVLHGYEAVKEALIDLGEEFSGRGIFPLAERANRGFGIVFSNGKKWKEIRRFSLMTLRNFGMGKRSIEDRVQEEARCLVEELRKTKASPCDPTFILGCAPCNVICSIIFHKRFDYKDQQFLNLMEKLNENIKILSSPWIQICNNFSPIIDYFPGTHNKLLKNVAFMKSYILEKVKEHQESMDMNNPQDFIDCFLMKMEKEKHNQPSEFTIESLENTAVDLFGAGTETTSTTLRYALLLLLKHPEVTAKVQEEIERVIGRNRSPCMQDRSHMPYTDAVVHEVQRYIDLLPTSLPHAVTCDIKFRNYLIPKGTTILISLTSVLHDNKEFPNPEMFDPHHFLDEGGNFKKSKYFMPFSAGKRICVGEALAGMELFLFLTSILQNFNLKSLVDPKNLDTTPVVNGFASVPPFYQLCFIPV

Row | SMILES | activity, negative = inhibition | AC50
1 | COC(=O)N1CCC2(CC1)CCN(c1ccncc1)CC2 | 14.6% | 
2 | COC1(OC)N=C(NC(=O)Nc2ccccc2)C2(C#N)C(c3ccccc3)C12C#N (configuration not stated) |  | 12.6 µM (active)
3 | Cc1cccc(Sc2c([N+](=O)[O-])ncn2C)n1 | -5.86% | 
4 | OC(CN1CCCCC1)CN1CCCCC1 | 19.5% | 
5 | CCOC(=O)c1[nH]c2ccc(OC)cc2c1NC(=O)c1ccc2c(c1)OCO2 |  | 14.1 µM (active)
6 | COc1ccc(NC(=O)CSc2ccc3c4c(cccc24)C(=O)c2ccccc2-3)cc1 |  | 0.562 µM (active)
7 | COCCn1c(=O)c(-c2cccs2)nc2cnc(N3CCN(C)CC3)nc21 | -17.1% | 
8 | c1ccc(Nc2nc(-c3ccc4c(c3)OCO4)nc3ccccc23)cc1 | -5.32% [at 2.29 µM] | 
9 | CCCCNC(=O)NS(=O)(=O)c1ccc(C(=O)OC(C)C)o1 |  | 2.82 µM (active)
10 | Cc1ccc2nc(SCc3nc4c(cnn4-c4ccccc4)c(=O)[nH]3)[nH]c2c1 |  | 4.47 µM (active)
11 | CCOC(=O)c1ccc(N)cc1 | -13.8% [at 25.6 µM] | 
12 | CCCCSCc1nc2nc(Cl)c(Cl)nc2[nH]1 |  | 0.501 µM (active)
13 | CC(=O)N1CCC2(CCCN(C(=O)Nc3cccc(F)c3)C2)CC1 | -0.517% | 
14 | c1ccc(-c2nnc(SCc3nc4ccccc4[nH]3)n2Cc2ccco2)cc1 |  | 6.31 µM (active)
15 | Cc1cc(C)n(-c2nc3ccccc3c(=O)n2OCc2ccc(Cl)cc2)n1 |  | 5.62 µM (active)
16 | C=C(CC)C(=O)c1ccc(OCC(=O)O)c(Cl)c1Cl |  | 0.631 µM (active)
17 | Cc1cc(C)c(S(=O)(=O)N2CCN(c3ccc([N+](=O)[O-])c(NCC4CCCO4)c3)CC2)c(C)c1 (configuration not stated) |  | 2 µM (active)
18 | COc1ccc(-c2cc(C(F)F)nc(-n3nc(C)cc3C)n2)cc1 |  | 28.2 µM (active)
19 | CC(=O)O[C@]1(C)N=NC2(CCCCC2)O1 | 16.8% [at 11.4 µM] | 
20 | CCNc1ncc2nc(-c3ccc(F)cc3)c(=O)n(C[C@H]3CCCO3)c2n1 | 18.5% | 
21 | O=C(O)CCNc1ccccc1C(=O)O | 14.2% [at 11.4 µM] | 
22 | CCSc1nc2c(c(=O)[nH]1)C(c1ccncc1)C(C(=O)OC(C)C)=C(C)N2 (configuration not stated) |  | 2.82 µM (active)
23 | CCCC(=O)Nc1nc2n(n1)C(c1ccccc1)CC(=O)N2 (configuration not stated) | -10.9% | 

Row | SMILES | activity, negative = inhibition | AC50
24 | S=C1NCN2CCN(CC2)CNC(=S)C(=S)NCN2CCN(CC2)CNC1=S | -2.75% [at 11.4 µM] | 
25 | COC(=O)c1c(NC(C)=O)sc(Cc2ccccc2)c1C |  | 10 µM (active)
26 | CCN(CC)c1ccc2c(c1)OC(N)=C(C#N)C2c1cccnc1 (configuration not stated) |  | 7.94 µM (active)
27 | CC[C@@H]1CC(=O)N(SC[C@H](N)C(=O)O)C1=O | 10.2% [at 11.4 µM] | 
28 | CC(C)(C(=O)c1cccnc1)c1cccnc1 | -1.97% [at 25.6 µM] | 
29 | Cc1cc(-c2n[nH]c(=S)o2)c(C)n1-c1ccccc1 |  | 12.6 µM (active)
30 | c1cc(NNc2cccc(-c3nn[nH]n3)c2)cc(-c2nn[nH]n2)c1 | -4.17% [at 11.4 µM] | 
31 | Brc1ccc([C@H]2CN3CCSC3=N2)cc1 | -16% | 
32 | O=C(O)C1C2CCC(C2)C1C(=O)NCc1ccco1 (configuration not stated) | -7.58% | 
33 | Cc1cc(C=O)c(C)n1-c1ccc(NC2CCCC2)c([N+](=O)[O-])c1 | -36.3% | 
34 | Cc1ccc(-n2c(O)c(/C=N/n3cnnc3)c3ccccc3c2=O)cc1 |  | 0.794 µM (active)
35 | COc1ccc(-c2ccc3c(n2)CCCN3C[C@H](O)CN2CCCc3nc(C)c(C)cc32)cc1 |  | 3.98 µM (active)
36 | CN1C(=O)/C(=C\c2ccccc2)Sc2ccc(C(=O)N3CCN(c4ccccn4)CC3)cc21 |  | 11.2 µM (active)
37 | O=C(O)CSc1ncnc2sc3c(c12)CCC3 | -25.3% | 
38 | COc1ccc(CNC(=O)c2cnc(C)cn2)cc1 |  | 35.5 µM (active)
39 | O=c1onc2n1-c1cc(Br)ccc1OC2 | -8.5% | 
40 | COC(=O)[C@@]1(Cc2ccccc2)[C@H]2c3cc(C(=O)N(C)C)n(Cc4c(CO)[nH]cc(C)c4=O)c3C[C@H]2CN1C(=O)c1ccccc1 |  | 0.631 µM (active)
41 | Cc1cc(-c2ccccc2)nnc1NCCN1CCOCC1 | 4.93% [at 25.6 µM] | 
42 | COCCNc1ncnc2ccc(-c3ccc(N(C)C)cc3)cc12 | -3.32% [at 2.29 µM] | 
43 | COC(=O)C1=C(C)N=C2SC(C)C(=O)N2C1/C=C/c1ccccc1 (configuration not stated) |  | 4.47 µM (active)
44 | O=[N+]([O-])c1nccn1C[C@H](O)CN1CCCCC1 | 0.319% [at 11.4 µM] | 
45 | CN(C)CCCN1c2ccccc2Sc2cnccc21 | 5.82% [at 11.4 µM] | 
46 | COc1ncc2ncc(=O)n(C)c2n1 | 14.6% | 

Row | SMILES | activity, negative = inhibition | AC50
47 | CC(=O)c1c(N=CN(C)C)nc(C)nc1-c1ccccc1 |  | inactive
48 | Nc1nc(N)c(N=Nc2ccc(C(=O)O)c(O)c2)c(N)n1 | -6.7% [at 11.4 µM] | 
49 | O=C(O)CCc1nc(-c2ccccc2-n2cccc2)no1 | -3.02% [at 11.4 µM] | 
50 | O=C1C=C(N2CCN(c3ccccn3)CC2)C(=O)c2c(O)ccc(O)c21 | -10.2% [at 11.4 µM] | 
51 | CCCC[C@@H]1C[C@H]1C(NC(=O)c1cccs1)c1ccc(Cl)cc1 (some centres not stated) |  | 1 µM (active)
52 | Cn1c(=O)c2[nH]c(CCCc3ccc([N+](=O)[O-])cc3)nc2n(C)c1=O | 1.93% [at 11.4 µM] | 
53 | COc1cccc(N(C(=O)Cn2nnc(-c3ccc(C)cc3)n2)C(C(=O)NC(C)(C)C)c2c[nH]c3ccccc23)c1 (configuration not stated) |  | 5.01 µM (active)
54 | N#C[C@H]1CN[C@H](N)N[C@@H]1N | -4.64% [at 11.4 µM] | 
55 | CC(=O)C[C@H](O)[C@@H](NC(=O)OC(C)(C)C)C(C)C | -4.41% [at 11.4 µM] | 
56 | CN(C)c1cc(-c2cccc(NS(C)(=O)=O)c2)ncn1 | 16.1% [at 2.29 µM] | 
57 | Cc1[nH]c2ccccc2c1C(c1ccccn1)N1CCC(C)CC1 (configuration not stated) | -1.22% | 
58 | CCN(CC)Cc1c(O)ccc2c(=O)c(Oc3ccccc3OC)coc12 |  | 7.94 µM (active)
59 | O=C(Nc1ccccc1-c1nc2ccccc2[nH]1)c1ccc(S(=O)(=O)N2CCCCC2)cc1 |  | 2 µM (active)
60 | Cc1onc(C(=O)/C=C/N(C)C)c1C(=O)Nc1nccs1 | 15.6% | 
61 | COCOc1cc(OC)ccc1C(=O)/C=C\c1ccc2c(c1)OCO2 |  | 2.51 µM (active)
62 | Cn1cc(-c2nc3cnc(Oc4ccccc4)nc3n(C3CC3)c2=O)c2ccccc21 | -16.2% | 
63 | CO[C@H]1[C@@H](OC(N)=O)[C@H](O)[C@@H](Oc2ccc3c(O)c(NC(=O)c4ccc(O)c(CC=C(C)C)c4)c(=O)oc3c2C)OC1(C)C | -30% [at 25.6 µM] | 
64 | O=C(CNS(=O)(=O)c1ccc(Br)s1)N1CCC(N2CCCCC2)CC1 | -20.1% | 
65 | CCc1ccc(-c2csc(NC(=O)C3CCCO3)c2C(=O)OC(C)C)cc1 (configuration not stated) |  | 4.47 µM (active)
66 | CS(=O)(=O)Nc1ccc([N+](=O)[O-])cc1Oc1ccccc1 |  | 3.16 µM (active)
67 | O=C(O)c1ccccc1OP(=O)(O)O | 4.63% [at 25.6 µM] | 
68 | CN(C)c1ccc(-c2cncnc2-n2ccnc2)cc1 | 15.2% [at 2.29 µM] | 
69 | O=C(Nc1ccccc1)c1ccccc1CC[N+](=O)[O-] | -19.1% | 

Row | SMILES | activity, negative = inhibition | AC50
70 | C/C(CC(=O)Nc1cc(C)ccn1)=N\NC(=O)COc1cccc(C)c1 | -22% | 
71 | O=C(CC(=O)NN=C1CCCC1)NCCc1ccccc1 | -21.1% | 
72 | C[C@H](N)C1CCC(C(=O)Nc2ccncc2)CC1 (some centres not stated) | -14.4% | 
73 | COc1nc(OCCNC(C)=O)nc(N(C)C)n1 | -4.85% | 
74 | CSc1nsc(SC)c1NC(=O)OCc1ccccc1 |  | 10 µM (active)
75 | CCOC(=O)C1=C(C)N=C2c3ccccc3C(=O)C2C1c1ccc(C)cc1 (configuration not stated) |  | 0.891 µM (active)
76 | C[C@@H](N)C(=O)O | -3.47% | 
77 | Cc1cnc(CNc2cc(-c3ccccc3Cl)ncn2)cn1 | 8.89% [at 2.29 µM] | 
78 | O=C(CCN1C(=O)c2ccccc2C1=O)Oc1ccc2ccccc2c1 | -2.31% | 
79 | COc1cccc(-c2nccc(NCc3ccccc3)n2)c1 | -19.2% [at 2.29 µM] | 
80 | Cc1ccc(OCCCC(=O)NCc2ccco2)cc1 |  | 14.1 µM (active)
81 | CC(=O)NCCNc1ncnc2ccc(-c3cccc(NS(C)(=O)=O)c3)cc12 | -12.9% [at 2.29 µM] | 
82 | Cc1ccc(C)c(C(=O)CN2C(=O)c3ccccc3S2(=O)=O)c1 | -7.55% | 
83 | CN[C@]1(C)[C@@H]2CC[C@@H](C2)C1(C)C |  | inactive
84 | COc1ccc(CCN2C(=NC(=O)CCC(=O)O)SC3CS(=O)(=O)CC32)cc1 (configuration not stated) | -18.3% | 
85 | COc1ccc(C=Nc2c(O)ccc3ccccc23)cc1OC | -1.31% [at 11.4 µM] | 
86 | O=C(Nc1cccc(F)c1)Nc1ccccn1 |  | 25.1 µM (active)
87 | Cc1cnc(CNc2ccnc(-c3ccccc3C(F)(F)F)n2)cn1 | 8.33% [at 2.29 µM] | 
88 | CCN(CC)C(=O)Cn1cc(/C=C(\C#N)C(=O)N2CCN(c3ccccc3)CC2)c2ccccc21 |  | 3.55 µM (active)
89 | Cc1c(NC(=O)C(Sc2ccccc2)c2ccccc2)cccc1[N+](=O)[O-] (configuration not stated) |  | 0.251 µM (active)
90 | [O-][n+]1c(CN2CCCCC2)nc2cccc3c2c1-c1ccccc1-3 | -15.3% [at 11.4 µM] | 
91 | CCCNC(=O)OC[C@@H]1O[C@H](c2ccccc2)C=C[C@@H]1Oc1ccc(OC)cc1 | -29.7% [at 11.4 µM] | 
92 | COc1ccc(-c2cc(C(=O)Nc3nc4c(C)cccc4s3)c3ccccc3n2)cc1OC |  | 2.51 µM (active)

Source: PubChem BioAssay AID1851 (National Center for Advancing Translational Sciences (NCATS), 2009)
